Screening data: PubChem, several laboratories
PfHsp40 rescue: restores yeast growth despite PfHsp40 toxicity. growth rescue, % at 12.5 µM. S. cerevisiae expressing PfHsp40, growth rescue, ATP luminescence. 0.68% of 340,000 active; in the data active = growth rescue above about 28%, passing the limit was not always enough;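 note: yeast W303a lacking pdr1 and pdr3 grown in galactose medium; growth measured after three days at 30 °C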
CCHF vOTU inh-1: CCHFV vOTU protease inhibition | Pep-AMC fluorescence | inhibition, % at 11.5 µM | 0.55% of 370,000 active | AID 651958; note: 0% = vehicle wells with enzyme and 100% = no enzyme wells
PrPC surface inh: inhibitors of human cell surface prion protein PrPC. inhibition, % at 13.8 µM. AID 720596. 0.43% of 370,000 active. TR-FRET read-out; in the data active = inhibition above about 24%; note: 0% = median of the test wells and 100% = reference compound wells
Sa ugtP lethal: kills S. aureus RN4220 lacking UgtP; S. aureus RN4220 ugtP deletion, OD600 growth, 16 h; growth inhibition, % (concentration not given with the values); 0.54% of 330,000 active; AID 1259309; in the data active = growth inhibition above about 68%;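 note: plate controls were untreated wells for no effect and antibiotic for full effect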
PrP UTR inh: inhibition of PrP 5' UTR reporter expression | 0.35% of 340,000 active | cell-based PrP 5' UTR mRNA reporter, plate reader | AID 488862 | inhibition, % (concentration not given with the values); in the data active = inhibition above about 52%; note: 0 = median of the neutral control wells
Sa RN4220 lethal: kills Staphylococcus aureus RN4220. 0.33% of 330,000 active. inhibition, % (no concentration beside the values). AID 1259311. S. aureus RN4220 growth, OD600, 16 h; in the data active = inhibition above about 85%;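 note: plate controls were untreated cells for no effect and reference antibiotic for full effect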
CCHF vOTU inh-2: confirmation of CCHF virus vOTU protease inhibitors; inhibition, % at 11.5 µM; shares compounds with CCHF vOTU inh-1; 17% of 1,900 active; AID 686976; Recombinant CCHFV vOTU, Pep-AMC fluorescence
Starred values were filed as active, the others as inactive. Compounds with a hit are over-represented: about 2.1% of the library has one in this group of screens. Cut-off read from the data, not from the text of the source, unless noted: active = inhibition above about 30%; inactive = the rest.

`O=c1cc(O)c(-c2ccc(Cl)cc2)c(Cl)[nH]1` gave PfHsp40 rescue 1, CCHF vOTU inh-1 6, PrPC surface inh -1, Sa ugtP lethal 0, PrP UTR inh -28 and Sa RN4220 lethal 3.
CN1CCc2nc(SCC(=O)Nc3ccc(OC(F)(F)F)cc3)c(C#N)c(-c3cccs3)c2C1 was read as PfHsp40 rescue 1, CCHF vOTU inh-1 35*, PrPC surface inh 0, Sa ugtP lethal 3, PrP UTR inh -59, Sa RN4220 lethal -1 and CCHF vOTU inh-2 -7.
For COC1=C(Nc2ccc(OC)cc2)C(=O)c2ccccc2C1=O the results were PfHsp40 rescue -1, CCHF vOTU inh-1 59*, PrPC surface inh 9, Sa ugtP lethal 8, PrP UTR inh -90, Sa RN4220 lethal 29 and CCHF vOTU inh-2 9.
`O=C(CCc1ccccc1)Nc1ccncc1` gave PfHsp40 rescue -1, CCHF vOTU inh-1 50*, PrPC surface inh 10, Sa ugtP lethal 6, PrP UTR inh -3, Sa RN4220 lethal 1 and CCHF vOTU inh-2 -16.
Screening CCOC(=O)c1sc(N(C)C)nc1-c1ccccc1 returned PfHsp40 rescue 0, CCHF vOTU inh-1 2, PrPC surface inh -6, Sa ugtP lethal 1, PrP UTR inh 2 and Sa RN4220 lethal 4.
Screening CCCC(=O)Nc1ncnc2c1ncn2C1OC2OP(=O)(O)OCC2C1OC(=O)CCC (stereo not drawn) returned Sa ugtP lethal -4 and Sa RN4220 lethal 5.
`CCN(CC)c1ccccc1` gave PfHsp40 rescue -1, CCHF vOTU inh-1 1, PrPC surface inh 11, Sa ugtP lethal 12, PrP UTR inh -5 and Sa RN4220 lethal 6.
`Cc1ccsc1C(=O)NN=C/C=C/c1ccccc1[N+](=O)[O-]` gave Sa ugtP lethal -1 and Sa RN4220 lethal -2.
For CCN(c1ccc(OC)cc1)S(=O)(=O)c1cc(-c2cc(C)no2)ccc1OC the results were PfHsp40 rescue -1, CCHF vOTU inh-1 31*, PrPC surface inh 11, Sa ugtP lethal -4, PrP UTR inh -14, Sa RN4220 lethal 7 and CCHF vOTU inh-2 -18.
Cc1oc2c(c1C(=O)O)C(=O)c1ccccc1C2=O was read as PfHsp40 rescue -1, CCHF vOTU inh-1 67*, PrPC surface inh -17, Sa ugtP lethal 8, PrP UTR inh -48, Sa RN4220 lethal 13 and CCHF vOTU inh-2 78*.
Screening CC1=NNC(=O)C1CCC(=O)N/N=C(/C)c1ccc([N+](=O)[O-])cc1 (stereo not drawn) returned PfHsp40 rescue 0, CCHF vOTU inh-1 30*, PrPC surface inh -9, PrP UTR inh -4 and CCHF vOTU inh-2 -17.
Screening CC1CN(C(C)CO)C(=O)c2cc(NS(C)(=O)=O)ccc2OC1CN(C)CC1CCCCC1 (stereo not drawn) returned Sa ugtP lethal 7 and Sa RN4220 lethal 6.
Screening Cc1cc(C)c(NC(=O)COC(=O)c2ccc([N+](=O)[O-])s2)c(C)c1 returned PfHsp40 rescue 0, CCHF vOTU inh-1 54*, PrPC surface inh 5, Sa ugtP lethal -7, PrP UTR inh -14, Sa RN4220 lethal 1 and CCHF vOTU inh-2 -17.
CN(C)c1cccc2c(S(=O)(=O)Nc3ccccn3)cccc12 was read as PfHsp40 rescue -1, CCHF vOTU inh-1 38*, PrPC surface inh -9, Sa ugtP lethal -1, PrP UTR inh -7, Sa RN4220 lethal 2 and CCHF vOTU inh-2 -5.
For CCc1cc2cc(C)cc(C)c2nc1SCC(=O)N1CCN(C(=O)c2ccco2)CC1 the results were PfHsp40 rescue -1, CCHF vOTU inh-1 2, PrPC surface inh 0, Sa ugtP lethal -4, PrP UTR inh -12 and Sa RN4220 lethal 7.
CCOc1ccc(NC2=C(OC)C(=O)c3ccccc3C2=O)cc1 was read as PfHsp40 rescue 1, CCHF vOTU inh-1 62*, PrPC surface inh -2, Sa ugtP lethal 4, PrP UTR inh -64, Sa RN4220 lethal 16 and CCHF vOTU inh-2 10.
COc1ccc(-n2c(SCC(=O)NN=C(C)c3cccnc3)nc3ccccc3c2=O)cc1 was read as Sa ugtP lethal 2 and Sa RN4220 lethal 3.
`COc1ccc(CCN(C(=S)Nc2ccccc2)C2CC(=O)N(c3ccccc3)C2=O)cc1` (stereo not drawn) gave PfHsp40 rescue 0, CCHF vOTU inh-1 1, PrPC surface inh 6, Sa ugtP lethal -22, PrP UTR inh -6 and Sa RN4220 lethal -3.
For CCc1ccc([C@@H]2CC(=O)[C@@H]3CN(S(=O)(=O)c4ccc(Cl)cc4)[C@H](c4ccc(C)cc4)C[C@@H]3N2S(=O)(=O)c2ccc(C)cc2)cc1 the results were CCHF vOTU inh-1 35*, PrPC surface inh 6 and CCHF vOTU inh-2 -5.
Screening CC1=C(C(=O)N(C(C)C)C(C)C)CC(CC(=O)NCc2cccc3ccccc23)C(=O)N1Cc1ccc(C(C)(C)C)cc1 (stereo not drawn) returned CCHF vOTU inh-1 33*, PrPC surface inh 5 and CCHF vOTU inh-2 15.
Cc1ccccc1OCC(=O)NN=Cc1ccc([N+](=O)[O-])o1 was read as Sa ugtP lethal 22 and Sa RN4220 lethal 11.
`O=C(O)/C(=C/c1ccc(Cl)c([N+](=O)[O-])c1)c1ccc(S(=O)(=O)N2CCCCC2)s1` gave PfHsp40 rescue 3, CCHF vOTU inh-1 33*, PrPC surface inh -17, Sa ugtP lethal -6, PrP UTR inh -43, Sa RN4220 lethal 4 and CCHF vOTU inh-2 -4.
O=c1oc2ccccc2c(Nc2cc3ccccc3cc2O)c1[N+](=O)[O-] was read as PfHsp40 rescue 5, CCHF vOTU inh-1 30*, PrPC surface inh 2, Sa ugtP lethal 3, PrP UTR inh -52, Sa RN4220 lethal -5 and CCHF vOTU inh-2 -10.
`CC1Cc2ccccc2N1C(=O)COC(=O)c1ccc([N+](=O)[O-])o1` (stereo not drawn) gave PfHsp40 rescue 0, CCHF vOTU inh-1 39*, PrPC surface inh -26, Sa ugtP lethal 8, PrP UTR inh -16, Sa RN4220 lethal 7 and CCHF vOTU inh-2 10.
`O=C(CCC(=O)Nc1ccc(Cl)cc1Cl)N/N=C/c1ccc([N+](=O)[O-])o1` gave CCHF vOTU inh-1 39*, PrPC surface inh -20 and CCHF vOTU inh-2 -5.
For COc1ccc(C(O)c2nc(-c3ccc4ccccc4c3)cs2)cc1 (stereo not drawn) the results were CCHF vOTU inh-1 39*, PrPC surface inh 12 and CCHF vOTU inh-2 -21.
`CC1COC(=O)C(CC(=O)OC(C)(C)C)CC=CCC(CC(=O)N(CCO)Cc2ccccc2)C(=O)N1` (stereo not drawn) gave Sa ugtP lethal 1 and Sa RN4220 lethal 3.
`CCOc1ccc2noc3c2c1C(=O)c1ccccc1-3` gave PfHsp40 rescue 1, CCHF vOTU inh-1 87*, PrPC surface inh -39, PrP UTR inh -28 and CCHF vOTU inh-2 37*.
Screening COC(=O)C1=C(C)NC(=O)C1=Cc1ccc(CNS(=O)(=O)c2ccc(C)cc2)o1 returned Sa ugtP lethal 0 and Sa RN4220 lethal 7.
